Data taken from PubChem BioAssay (NCATS).
Values without a mark were called inactive. Records with an inconclusive call do not appear. Entries that show only a call come without a potency. Active and inactive are the calls of the source. Calls follow the shape of the dose curve; as a rule, active = well fitted inhibition curve with a large enough effect; inconclusive = small, poorly fitted or top-dose-only effect; inactive = flat fitted curve, though single readings scatter. Where a SMILES comes first, the peptide text is derived from it. The star is where a group is joined. Hexanoyl = CCCCCC(=O)*

Key:
[1] = molecular target: Glutathione peroxidase 1 (Homo sapiens) (UniProt P07203); experiment: Primary qHTS Assay for Inhibitors of Recombinant Selenoprotein Glutathione Peroxidase 1 (GPX1) (AID 1845191); also: nearly all actives have a fitted effect of over 65% in size
Procedure, shortened: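 Recombinant GPX1 (10 nM final) was preincubated with compound for 30 min at room temperature, then reacted with 1 mM GSH, 0.5 mM CHP, 0.5 mM NADPH and 100 nM glutathione reductase; NADPH fluorescence (340/450 nm) was read at 0 and 15 min.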

[2] = molecular target: Phospholipid hydroperoxide glutathione peroxidase GPX4 (Homo sapiens) (UniProt P36969); experiment: Primary qHTS Assay for Inhibitors of Recombinant Selenoprotein Glutathione Peroxidase 4 (GPX4) (AID 1845192); also: nearly all actives have a fitted effect of over 65% in size; as to activity change, negative = inhibition: series mostly up to about 50 µM
Procedure, shortened: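 GR-coupled readout: 100 nM GR, 1 mM GSH, 0.5 mM NADPH; NADPH fluorescence (ex 340/em 450 nm) read at t=0 and after 15 min RT. GPX4 200 nM, preincubated 30 min with compound; substrate 0.5 mM CHP.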

[3] = molecular target: Luciferin 4-monooxygenase (Photinus pyralis) (UniProt P08659); experiment: Primary firefly luciferase (FLuc) qHTS assay for identification of artifact compounds. (AID 1845220); also: nearly all actives have a fitted effect of over 60% in size; as to activity change, negative = inhibition: series mostly up to about 54 µM
Procedure, shortened: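 Reaction readout was CCD-imaged luminescence, taken 5 min after adding 10 nM purified firefly enzyme to compound-treated wells holding 10 uM luciferin and ATP in pH 7.6 buffer.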

Phospholipid hydroperoxide glutathione peroxidase GPX4 (Homo sapiens), sequence (P36969 whole entry, looked up): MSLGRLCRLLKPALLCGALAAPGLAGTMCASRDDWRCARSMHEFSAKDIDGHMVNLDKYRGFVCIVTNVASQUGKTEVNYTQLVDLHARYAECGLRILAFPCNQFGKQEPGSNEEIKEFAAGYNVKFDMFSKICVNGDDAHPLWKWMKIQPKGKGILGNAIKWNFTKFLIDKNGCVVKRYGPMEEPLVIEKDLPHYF
Glutathione peroxidase 1 (Homo sapiens), sequence (P07203 whole entry, looked up): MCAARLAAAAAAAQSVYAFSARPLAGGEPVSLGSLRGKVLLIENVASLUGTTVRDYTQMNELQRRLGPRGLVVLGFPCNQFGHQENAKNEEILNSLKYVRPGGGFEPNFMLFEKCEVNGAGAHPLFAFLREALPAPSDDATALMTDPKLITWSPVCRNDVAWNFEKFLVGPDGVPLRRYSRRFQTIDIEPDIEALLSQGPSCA

**Q.** For `C=CC(C)(O)CC/C=C(\C)COC1O[C@H](CO)[C@@H](O)[C@H](O)[C@H]1O` (some centres undefined), which Potency [1] is on record?
**A.** inactive

**Q.** And the Potency [2]?
**A.** inactive

**Q.** And the Potency [3]?
**A.** inactive

**Q.** `CC1=C(CCC(C)O[C@@H]2O[C@H](CO)[C@@H](O)[C@H](O)[C@H]2O)C(C)(C)CC(O)C1` (some centres undefined) was tested. Which Potency [1] did it give?
**A.** inactive

**Q.** What about the Potency [2] of the same molecule?
**A.** inactive

**Q.** And the Potency [3]?
**A.** inactive

**Q.** Which results are given for `CCOC(=O)COc1ccc2c(c1)C[C@@H](NC[C@H](O)c1cccc(Cl)c1)CC2`?
**A.** Potency [2]: inactive; Potency [3]: inactive

**Q.** Which results are given for `CC1=C(CC/C(C)=C/C(=O)O)[C@@]2(C)CCCC(C)(C)C2CC1=O` (some centres undefined)?
**A.** Potency [2]: inactive; Potency [3]: inactive

**Q.** Which Potency [2] does the source give for `O=C(O)CC(CCc1ccccc1)OC1OC(CO)C(O)C(O)C1O` (centres undefined) here?
**A.** inactive

**Q.** What about the Potency [3] of the same molecule?
**A.** inactive

**Q.** How did the Potency [2] turn out when `CCNC(=O)C1CC(F)(c2ccc(CN3CCCC3)c(F)c2)C1` (centres undefined) was run?
**A.** inactive

**Q.** What about the Potency [3] of the same molecule?
**A.** inactive

**Q.** With `C[C@H]1[C@H](C)C[C@@H](C(=O)O)C2CC[C@]3(C)C(=CC[C@@H]4[C@@]5(C)CC[C@H](O)C(C)(C)[C@@H]5CC[C@]43C)[C@@H]21` (some centres undefined) as the molecule, how does the Potency [2] read?
**A.** inactive

**Q.** And the Potency [3]?
**A.** inactive

**Q.** How did the Potency [3] turn out when `O=C(O)c1cccc(CN2C(=O)/C(=C(\c3ccccc3)c3ccc(Cl)cc3)c3ccccc32)c1` was run?
**A.** inactive

**Q.** How did the Potency [2] turn out when `CCCNCCOc1ccc(NC(=O)c2c[nH]c3c2C(=O)CCC3)cc1F` was run?
**A.** inactive

**Q.** And the Potency [3]?
**A.** inactive

**Q.** How did the Potency [2] turn out when `COC(=O)C1=CO[C@@H](O[C@@H]2O[C@H](CO)[C@@H](O)[C@H](O)[C@H]2O)C2C1CC(O)C2C` (some centres undefined) was run?
**A.** inactive

**Q.** What about the Potency [3] of the same molecule?
**A.** inactive

**Q.** Which results are given for `COC(=O)C[C@@H]1C(C(=O)O)=CO[C@@H](O[C@@H]2O[C@H](CO)[C@@H](O)[C@H](O)[C@H]2O)/C1=C\COC(=O)/C=C/c1ccc(O)c(OC)c1`?
**A.** Potency [2]: inactive; Potency [3]: inactive

**Q.** What does the source list for `CCOC(=O)C(CCc1ccccc1)NC1CCCN2CCCC(C(=O)O)N2C1=O` (centres undefined)?
**A.** Potency [2]: inactive; Potency [3]: inactive

**Q.** What does the source list for `CC1=C2C(=O)C=C(CO[C@@H]3O[C@H](CO)[C@@H](O)[C@H](O)[C@H]3O)[C@@H]2[C@H]2OC(=O)[C@H](C)[C@@H]2CC1`?
**A.** Potency [2]: inactive; Potency [3]: inactive

**Q.** Which Potency [2] does the source give for `CN1CCCC1Cc1c[nH]c2ccc(CCS(=O)(=O)c3ccccc3)cc12` (centres undefined) here?
**A.** inactive

**Q.** What about the Potency [3] of the same molecule?
**A.** inactive

**Q.** What does the source list for `O=C(/C=C/N1C[C@@H]2C[C@@H]1CN2c1ccccn1)c1ccccc1O`?
**A.** Potency [2]: inactive; Potency [3]: inactive

**Q.** What does the source list for `CCC1(O)CC2c3cc(OC)c(OC)cc3CCN2CC1CC(C)C` (centres undefined)?
**A.** Potency [2]: inactive; Potency [3]: inactive

**Q.** For `Cc1ccc2[nH]c(=O)c(C3=NN(C(=O)CCC(=O)O)C(c4ccc(Br)cc4)C3)c(-c3ccccc3)c2c1` (centres undefined), which Potency [3] is on record?
**A.** inactive

**Q.** Which Potency [2] does the source give for `CCCCS(=O)(=O)NC(Cc1ccc(OCCCCC2CCNCC2)cc1)C(=O)O` (centres undefined) here?
**A.** inactive

**Q.** And the Potency [3]?
**A.** inactive

**Q.** With `CC1=C2C3OC(=O)C(C)C3(O)CCC2(C)CCC1` (centres undefined) as the molecule, how does the Potency [2] read?
**A.** inactive

**Q.** And the Potency [3]?
**A.** inactive

**Q.** Which results are given for `COC(=O)C1=COC(OC2OC(CO)C(O)C(O)C2O)C2C(C)C(OC(=O)/C=C/c3ccc(O)cc3)C(O)C12` (centres undefined)?
**A.** Potency [2]: inactive; Potency [3]: inactive

**Q.** `O=C(NC1Cc2ccccc2N(C[C@@H](O)CO)C1=O)c1cc2cc(Cl)sc2[nH]1` (some centres undefined) was tested. Which Potency [3] did it give?
**A.** inactive

**Q.** Which Potency [3] does the source give for `O=C(O)c1ccnc2cc(-c3nc4ccccc4n3CCN3CCCCC3)sc12` here?
**A.** inactive

**Q.** What does the source list for `C=C(C)[C@@H]1CC[C@]2(C(=O)O)CC[C@]3(C)[C@H](CCC4[C@@]5(C)CCC(=O)C(C)(C)C5C(O)C[C@]43C)C12` (some centres undefined)?
**A.** Potency [2]: inactive; Potency [3]: inactive

**Q.** For `COc1ccc(CCC(=O)c2c(O)cc(O[C@@H]3O[C@H](CO)[C@@H](O)[C@H](O)[C@H]3O[C@@H]3O[C@@H](C)[C@H](O)[C@@H](O)[C@H]3O)cc2O)cc1O`, which Potency [2] is on record?
**A.** inactive

**Q.** And the Potency [3]?
**A.** inactive

**Q.** With `C=CCc1ccc(O[C@@H]2O[C@H](CO)[C@@H](O)[C@H](O)[C@H]2O)c(O[C@@H]2O[C@H](CO)[C@@H](O)[C@H](O)[C@H]2O)c1` as the molecule, how does the Potency [2] read?
**A.** inactive

**Q.** And the Potency [3]?
**A.** inactive

**Q.** Which Potency [2] does the source give for `CC(C)=CCC[C@](C)(O[C@@H]1O[C@H](CO[C@@H]2OC[C@H](O)[C@H](O)[C@H]2O)[C@@H](O)[C@H](O)[C@H]1O)[C@H]1CC[C@]2(C)[C@@H]1[C@H](O)C[C@@H]1[C@@]3(C)CC[C@H](O[C@@H]4O[C@H](CO)[C@@H](O)[C@H](O)[C@H]4O[C@@H]4O[C@H](CO)[C@@H](O)[C@H](O)[C@H]4O)C(C)(C)[C@@H]3CC[C@]12C` here?
**A.** inactive

**Q.** And the Potency [3]?
**A.** inactive

**Q.** What does the source list for `O=C(O[C@@H]1O[C@H](CO)[C@@H](O)[C@H](O)[C@H]1O)c1ccccc1`?
**A.** Potency [2]: inactive; Potency [3]: inactive

**Q.** Which results are given for `COc1cc(Nc2ccc([N+](=O)[O-])cc2C(=O)O)cc2ccccc12`?
**A.** Potency [2]: inactive; Potency [3]: inactive

**Q.** What does the source list for `COc1cc2nc(=NC(=O)c3cccnc3)n3c(c2cc1OC)NCC3`?
**A.** Potency [2]: inactive; Potency [3]: inactive

**Q.** For `C/C(CO)=C1/CCC23COC(C2)C(O)(C(=O)O)CCC13` (centres undefined), which Potency [2] is on record?
**A.** inactive

**Q.** What about the Potency [3] of the same molecule?
**A.** inactive

**Q.** For `O=C(/C=C/c1ccc(O)cc1)OCC1OC(O)C(OC2OC(CO)C(O)C(O)C2O)C(O)C1O` (centres undefined), which Potency [2] is on record?
**A.** inactive

**Q.** What about the Potency [3] of the same molecule?
**A.** inactive

**Q.** With `CC1(C)[C@H]2C[C@H](C/C=C\CCCC(=O)O)[C@@H](NC(=O)c3csc4ccc(O)cc34)[C@@H]1C2` as the molecule, how does the Potency [2] read?
**A.** inactive

**Q.** What about the Potency [3] of the same molecule?
**A.** inactive

**Q.** Which results are given for `COC(=O)C(CC1(O)c2ccccc2N2C(=O)C(CC(C)C)NC21)n1cnc2ccccc2c1=O` (centres undefined)?
**A.** Potency [2]: inactive; Potency [3]: inactive

**Q.** Which Potency [2] does the source give for `COC(O)(CC(C)C)C1Oc2cc(C)[nH]c(=O)c2O1` (centres undefined) here?
**A.** inactive

**Q.** And the Potency [3]?
**A.** inactive

**Q.** Which Potency [2] does the source give for `CC(CC12CCCN1C(=O)C1CCCN1C2=O)OC(N)=O` (centres undefined) here?
**A.** inactive

**Q.** What about the Potency [3] of the same molecule?
**A.** inactive

**Q.** `COc1cc(/C=C/c2ccccc2)c(C(=O)O)c(O)c1CC=C(C)C` was tested. Which Potency [2] did it give?
**A.** inactive

**Q.** What about the Potency [3] of the same molecule?
**A.** inactive

**Q.** What does the source list for `CC(C)(C)NS(=O)(=O)c1ccc(-c2ccc3[nH]nc(N)c3c2)cc1`?
**A.** Potency [2]: inactive; Potency [3]: inactive

**Q.** Which results are given for `NC(=O)NCCCC(NC(=O)Cc1ccccc1)C(=O)O` (centres undefined)?
**A.** Potency [2]: inactive; Potency [3]: inactive

**Q.** How did the Potency [2] turn out when `CCCCCC(=O)N1CCC[C@H]1C(=O)N[C@@H](Cc1ccc(O)cc1)C(=O)OC` (Hexanoyl-Pro-Tyr-OMe) was run?
**A.** inactive

**Q.** What about the Potency [3] of the same molecule?
**A.** inactive

**Q.** With `Cc1ccccc1N1CCN(S(=O)(=O)C[C@]23CC[C@H](C[C@@H]2NC(=O)[C@@H](N)CCS(C)(=O)=O)C3(C)C)CC1` as the molecule, how does the Potency [2] read?
**A.** inactive

**Q.** What about the Potency [3] of the same molecule?
**A.** inactive

**Q.** With `COc1cc(C)c(C(=O)OC2C(C)OC(OC3CCC(C)C4C3C=C(C)C3/C(C)=C\CC/C(C)=C/C5(C)C=C(C(=O)O)C(C)CC56OC(=O)/C(=C(\O)C34C)C6=O)C(O)C2O)c(OC)c1` (centres undefined) as the molecule, how does the activity change, negative = inhibition [3] read?
**A.** 1.3% [at 11.6 µM]
